Reference: the supplement of paper PMC10849652
Of roughly 7,900 targets only a part is listed; those with a hit were picked by preference. About 0.6% of all pairs of compound and target were hits. Unmarked numbers belong to inactive results.

Key:
Assay in all cases: log2 fold change, soluble protein after heating vs DMSO (PISA); higher = thermal stabilisation; K562 cells, 10 uM, 30 min; active = over 0.2 and 3.5 SD of the protein, either way, in both replicates (recomputed)
erlotinib = compound: C#Cc1cccc(Nc2ncnc3cc(OCCOC)c(OCCOC)cc23)c1 [erlotinib]
Method in brief: (§1)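 For each measurement, 10 μM compound was applied for 30 min to K562 cells at 2×10^6 cells/mL. Aliquots were heated for 3 min across 48°C-58°C, pooled, and extracted in PBS with 0.5% NP-40 at 4°C; the supernatant after 21,000xg for 90 min was soluble protein. This was quantified by TMTpro 16plex LC-MS/MS with channel sums equalised, and thermal stability was reported relative to control samples from duplicates, on a log2 fold-change scale.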

[1] = compound: C/C(=N\NC(=O)C1=CC(=CC=C1)S(=O)(=O)N2CCOCC2)/C3=C(C=CC(=C3)Cl)O
Method in brief: as §1

[2] = compound: C1=CC(=C(C=C1Cl)C2=NC3=NC=CN=C3C(=N2)NC4=CC=NC=C4)F
Method in brief: as §1

[3] = compound: C1=CC(=CC=C1C2=NC3=C(N2)C=C(C=C3)C(=O)N)OC4=CC=C(C=C4)Cl
Method in brief: as §1

[4] = compound: C1=CC2=C(C=CC(=C2)/C=C\3/C(=O)NC(=NCC4=CC=CS4)S3)N=C1
Method in brief: as §1

[5] = compound: C1=CC2=NC=CN=C2C=C1/C=C/3\C(=O)NC(=O)S3
Method in brief: as §1

[6] = compound: C1=CC=C(C=C1)C2=NC(=C(N2)C3=CC=NC=C3)C4=CC(=C(C=C4)Cl)O
Method in brief: as §1

[7] = compound: C1=CC=C2C(=C1)C3=NNC4=CC=CC(=C43)C2=O
Method in brief: as §1

[8] = compound: C1CCN(C1)C(=O)NC2=CC=CC(=C2)NC3=NC=C(C(=N3)NCCC4=CN=CN4)Br
Method in brief: as §1

[9] = compound: C1CN(CCC1(CC2=CC=C(C=C2)Cl)N)C3=NC=NC4=C3C=CN4
Method in brief: as §1

UniProt Q9UK41, sequence (Q9UK41 whole entry, looked up): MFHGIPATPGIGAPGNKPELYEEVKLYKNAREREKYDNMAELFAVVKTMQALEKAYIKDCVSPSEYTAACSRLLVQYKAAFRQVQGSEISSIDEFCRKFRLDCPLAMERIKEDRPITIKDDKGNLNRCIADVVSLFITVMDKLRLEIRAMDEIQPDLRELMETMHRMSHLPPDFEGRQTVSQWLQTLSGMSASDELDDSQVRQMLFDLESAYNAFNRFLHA
UniProt O43379, sequence (O43379 whole entry, looked up): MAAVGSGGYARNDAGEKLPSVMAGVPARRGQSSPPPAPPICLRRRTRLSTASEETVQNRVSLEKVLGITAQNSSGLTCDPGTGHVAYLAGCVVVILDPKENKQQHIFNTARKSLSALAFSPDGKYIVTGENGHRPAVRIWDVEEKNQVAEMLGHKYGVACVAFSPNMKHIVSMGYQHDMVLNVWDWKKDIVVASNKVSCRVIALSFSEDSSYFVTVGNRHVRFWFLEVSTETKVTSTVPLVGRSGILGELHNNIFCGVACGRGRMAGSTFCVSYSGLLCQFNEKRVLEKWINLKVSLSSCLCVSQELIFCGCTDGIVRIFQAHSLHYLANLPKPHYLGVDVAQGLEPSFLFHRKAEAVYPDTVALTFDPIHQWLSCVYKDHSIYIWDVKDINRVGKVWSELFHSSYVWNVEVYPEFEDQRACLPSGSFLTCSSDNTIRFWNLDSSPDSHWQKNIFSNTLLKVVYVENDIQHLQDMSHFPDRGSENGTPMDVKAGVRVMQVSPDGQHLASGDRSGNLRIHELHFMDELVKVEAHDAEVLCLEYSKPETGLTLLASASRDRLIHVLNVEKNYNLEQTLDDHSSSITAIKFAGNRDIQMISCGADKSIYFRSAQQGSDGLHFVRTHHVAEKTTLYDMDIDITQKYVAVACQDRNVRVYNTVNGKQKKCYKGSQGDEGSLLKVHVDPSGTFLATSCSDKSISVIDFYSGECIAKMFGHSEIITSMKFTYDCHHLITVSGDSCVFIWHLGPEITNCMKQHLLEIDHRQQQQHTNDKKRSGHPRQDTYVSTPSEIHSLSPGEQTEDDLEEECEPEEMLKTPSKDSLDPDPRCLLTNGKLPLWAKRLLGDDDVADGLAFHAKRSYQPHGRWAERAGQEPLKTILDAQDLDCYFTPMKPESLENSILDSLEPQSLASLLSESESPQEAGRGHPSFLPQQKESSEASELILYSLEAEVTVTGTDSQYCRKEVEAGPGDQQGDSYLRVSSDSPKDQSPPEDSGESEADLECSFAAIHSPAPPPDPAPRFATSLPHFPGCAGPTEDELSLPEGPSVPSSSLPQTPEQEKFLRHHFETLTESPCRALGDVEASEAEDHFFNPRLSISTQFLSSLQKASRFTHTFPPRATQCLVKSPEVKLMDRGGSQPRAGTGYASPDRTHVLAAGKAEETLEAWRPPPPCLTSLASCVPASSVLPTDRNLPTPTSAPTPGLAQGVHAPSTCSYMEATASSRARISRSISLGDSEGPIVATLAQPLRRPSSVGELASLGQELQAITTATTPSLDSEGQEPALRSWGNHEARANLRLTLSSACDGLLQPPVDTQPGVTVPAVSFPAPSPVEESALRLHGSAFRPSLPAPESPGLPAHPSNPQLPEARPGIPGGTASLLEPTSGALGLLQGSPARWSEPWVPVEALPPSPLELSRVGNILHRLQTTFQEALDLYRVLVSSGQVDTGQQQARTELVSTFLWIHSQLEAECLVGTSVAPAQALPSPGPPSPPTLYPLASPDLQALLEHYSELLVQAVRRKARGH
UniProt P30291, sequence (P30291 whole entry, looked up): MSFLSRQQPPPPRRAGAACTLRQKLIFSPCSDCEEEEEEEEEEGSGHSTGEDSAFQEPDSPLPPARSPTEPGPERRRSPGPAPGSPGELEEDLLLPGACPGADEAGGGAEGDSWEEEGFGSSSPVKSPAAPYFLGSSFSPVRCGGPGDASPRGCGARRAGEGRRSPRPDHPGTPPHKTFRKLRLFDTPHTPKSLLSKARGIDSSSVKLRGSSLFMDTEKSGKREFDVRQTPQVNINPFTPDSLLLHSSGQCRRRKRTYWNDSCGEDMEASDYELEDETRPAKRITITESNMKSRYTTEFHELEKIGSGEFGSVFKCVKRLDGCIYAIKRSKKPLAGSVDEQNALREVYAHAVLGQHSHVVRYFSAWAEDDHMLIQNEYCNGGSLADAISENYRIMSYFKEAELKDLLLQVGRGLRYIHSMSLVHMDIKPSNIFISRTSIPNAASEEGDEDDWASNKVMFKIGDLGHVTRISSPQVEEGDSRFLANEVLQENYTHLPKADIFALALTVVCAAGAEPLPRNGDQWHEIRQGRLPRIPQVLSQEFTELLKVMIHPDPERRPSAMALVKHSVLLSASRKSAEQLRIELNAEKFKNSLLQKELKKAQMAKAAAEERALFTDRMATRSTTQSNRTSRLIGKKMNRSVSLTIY
UniProt O43592, sequence (O43592 whole entry, looked up): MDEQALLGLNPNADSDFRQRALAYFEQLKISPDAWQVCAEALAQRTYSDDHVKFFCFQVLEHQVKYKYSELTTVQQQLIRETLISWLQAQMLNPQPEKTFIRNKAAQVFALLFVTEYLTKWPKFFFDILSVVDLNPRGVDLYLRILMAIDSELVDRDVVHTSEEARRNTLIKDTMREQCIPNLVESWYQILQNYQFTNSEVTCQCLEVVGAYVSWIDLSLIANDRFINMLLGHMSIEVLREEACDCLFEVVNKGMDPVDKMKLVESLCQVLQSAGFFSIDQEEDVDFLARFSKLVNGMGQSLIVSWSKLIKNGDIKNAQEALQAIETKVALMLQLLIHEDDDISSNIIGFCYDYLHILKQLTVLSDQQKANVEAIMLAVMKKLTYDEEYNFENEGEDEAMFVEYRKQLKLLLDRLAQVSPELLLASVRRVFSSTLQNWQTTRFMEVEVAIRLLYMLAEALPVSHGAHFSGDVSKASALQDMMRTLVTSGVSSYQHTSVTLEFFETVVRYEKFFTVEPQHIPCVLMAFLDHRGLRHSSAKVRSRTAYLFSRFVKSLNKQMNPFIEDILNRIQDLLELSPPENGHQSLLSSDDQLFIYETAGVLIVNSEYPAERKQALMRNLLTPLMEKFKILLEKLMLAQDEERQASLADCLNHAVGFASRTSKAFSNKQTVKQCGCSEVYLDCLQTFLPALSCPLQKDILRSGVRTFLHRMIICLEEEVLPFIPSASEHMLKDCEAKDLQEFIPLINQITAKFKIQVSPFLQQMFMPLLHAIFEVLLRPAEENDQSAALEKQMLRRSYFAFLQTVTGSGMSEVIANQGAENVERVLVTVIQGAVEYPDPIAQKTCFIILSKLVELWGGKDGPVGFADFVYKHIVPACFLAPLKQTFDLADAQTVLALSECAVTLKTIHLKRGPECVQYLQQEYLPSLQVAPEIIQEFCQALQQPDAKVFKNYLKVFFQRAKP
UniProt O95379, sequence (O95379 whole entry, looked up): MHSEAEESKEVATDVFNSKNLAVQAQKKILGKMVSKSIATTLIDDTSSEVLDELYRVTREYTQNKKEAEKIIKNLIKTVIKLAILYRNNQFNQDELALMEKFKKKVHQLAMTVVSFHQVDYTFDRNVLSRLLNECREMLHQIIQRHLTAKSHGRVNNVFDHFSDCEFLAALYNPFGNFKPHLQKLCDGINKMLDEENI
UniProt Q01081, sequence (Q01081 whole entry, looked up): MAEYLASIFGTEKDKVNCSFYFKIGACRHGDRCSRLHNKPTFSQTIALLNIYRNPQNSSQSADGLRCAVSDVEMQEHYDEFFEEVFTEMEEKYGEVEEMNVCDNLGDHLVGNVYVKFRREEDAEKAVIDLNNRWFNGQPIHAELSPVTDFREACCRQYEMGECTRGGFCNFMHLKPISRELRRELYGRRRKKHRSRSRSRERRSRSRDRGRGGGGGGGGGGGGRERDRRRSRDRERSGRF
UniProt Q96JC1, sequence (Q96JC1 whole entry, looked up): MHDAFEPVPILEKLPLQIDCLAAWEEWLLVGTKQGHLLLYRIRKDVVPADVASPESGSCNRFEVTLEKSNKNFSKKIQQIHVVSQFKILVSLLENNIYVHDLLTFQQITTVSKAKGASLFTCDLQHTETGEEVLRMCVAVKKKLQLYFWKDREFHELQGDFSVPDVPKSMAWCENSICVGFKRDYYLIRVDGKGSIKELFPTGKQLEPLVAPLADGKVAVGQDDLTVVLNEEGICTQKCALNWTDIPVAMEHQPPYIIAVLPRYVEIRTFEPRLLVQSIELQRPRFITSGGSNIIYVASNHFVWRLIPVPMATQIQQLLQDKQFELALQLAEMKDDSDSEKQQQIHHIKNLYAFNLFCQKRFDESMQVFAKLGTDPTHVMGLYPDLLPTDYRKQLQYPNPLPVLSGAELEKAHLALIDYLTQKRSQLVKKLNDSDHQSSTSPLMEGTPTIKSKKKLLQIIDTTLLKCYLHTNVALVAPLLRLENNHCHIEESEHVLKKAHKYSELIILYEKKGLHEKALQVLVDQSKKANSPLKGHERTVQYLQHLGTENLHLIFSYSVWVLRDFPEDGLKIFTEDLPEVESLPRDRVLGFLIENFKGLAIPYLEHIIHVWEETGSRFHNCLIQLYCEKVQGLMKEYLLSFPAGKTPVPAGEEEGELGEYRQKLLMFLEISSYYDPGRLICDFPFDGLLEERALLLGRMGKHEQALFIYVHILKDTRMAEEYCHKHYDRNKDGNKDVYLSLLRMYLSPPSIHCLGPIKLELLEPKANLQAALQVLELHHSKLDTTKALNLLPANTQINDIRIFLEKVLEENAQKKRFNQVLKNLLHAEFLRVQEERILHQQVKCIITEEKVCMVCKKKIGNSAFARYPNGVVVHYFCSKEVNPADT
UniProt Q9Y385, sequence (Q9Y385 whole entry, looked up): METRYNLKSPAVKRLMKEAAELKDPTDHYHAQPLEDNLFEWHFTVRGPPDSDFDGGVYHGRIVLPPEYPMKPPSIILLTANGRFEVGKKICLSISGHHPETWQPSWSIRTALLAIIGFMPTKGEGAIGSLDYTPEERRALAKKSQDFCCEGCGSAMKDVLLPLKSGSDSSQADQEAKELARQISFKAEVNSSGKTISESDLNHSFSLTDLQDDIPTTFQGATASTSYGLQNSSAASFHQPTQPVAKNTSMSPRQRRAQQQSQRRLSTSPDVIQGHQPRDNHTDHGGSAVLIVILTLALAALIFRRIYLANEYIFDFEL

Target	log2 fold change (erlotinib)	log2 fold change [1]	log2 fold change [2]	log2 fold change [3]	log2 fold change [4]	log2 fold change [5]	log2 fold change [6]	log2 fold change [7]	log2 fold change [8]	log2 fold change [9]
WASHC2A (UniProt Q641Q2)	0.008	-0.026	-0.025	0.002	0.004	0.058	-0.072	-0.037	0.029	-0.017
WBP4 (UniProt O75554)	0	-0.07	0.04	0.009	-0.082	0.031	-0.059	-0.055	0.031	0.036
TNNC2 (UniProt P02585)	0.035	-0.007	-0.004	0.018	0.047	0.026	-0.058	-0.026	0.101	-0.449
TPM2 (UniProt P07951)	-0.05	0.009	0.417	0.021	-0.146	0.025	0.102	0.02	-0.069	0.101
WEE1 (UniProt P30291)	0.029	-0.06	-0.081	0.047	-0.206	0.249	-0.177	0.037	-0.085	-0.239
USP9X (UniProt Q93008)	0.012	0.06	-0.012	-0.029	0.026	0.008	0.013	-0.033	0.002	-0.002
VPS39 (UniProt Q96JC1)	-0.006	0.08	-0.005	0.022	0	0.023	-0.014	-0.046	0.01	0.054
TRMT10A (UniProt Q8TBZ6)	-0.01	0.044	0.004	0.031	0.037	0.02	-0.015	0.271 (active)	0.038	-0.045
TMEM263 (UniProt Q8WUH6)	0.093	0.024	0.024	-0.012	0.058	-0.013	0.02	-0.101	0.036	0.022
USP15 (UniProt Q9Y4E8)	0.026	0.078	0.08	-0.015	0.027	0.031	0	0.012	-0.011	-0.031
VRK1 (UniProt Q99986)	0.087	-0.055	0.119	-0.016	0.038	-0.024	-0.039	0.078	-0.044	-0.045
WASHC3 (UniProt Q9Y3C0)	0.029	-0.015	0.053	0.007	0.12	0.036	0.017	-0.114	-0.041	0.059
TOM1 isoform 2 (UniProt O60784)	0.012	0.014	0.107	-0.04	-0.006	-0.016	-0.053	0.004	-0.023	0.014
TP53BP1 isoform 2 (UniProt Q12888)	-0.011	0.019	-0.017	-0.001	0.012	0.043	-0.024	-0.078	-0.057	-0.077
UBE2J1 (UniProt Q9Y385)	0.053	0.063	-0.033	0.045	0.148	0.054	0.043	0.036	-0.097	0.012
XPO1 (UniProt O14980)	0.019	0.118	0.045	-0.06	0.061	0.041	0.051	-0.036	0.002	-0.027
UBE4B isoform 4 (UniProt O95155)	-0.01	0.026	0.041	-0.016	0	0.055	0.026	-0.013	-0.008	-0.025
XRCC5 (UniProt P13010)	0.103	0.178	-0.012	-0.038	0.079	0.037	0.11	-0.039	-0.059	-0.139
U2AF1 isoform 2 (UniProt Q01081)	0.015	0.119	-0.02	-0.036	-0.038	0.015	0.036	-0.036	-0.071	-0.071
WDR37 isoform 2 (UniProt Q9Y2I8)	0.039	0.006	-0.097	0.012	-0.026	-0.204	0.006	-0.144	0.01	-0.088
TMEM9 (UniProt Q9P0T7)	0.014	0.008	0.254	-0.021	-0.034	-0.117	0.037	-0.004	-0.053	-0.025
TMEM208 (UniProt Q9BTX3)	-0.021	0.032	0.101	0.046	0.13	0.011	-0.054	-0.098	-0.002	0.033
TNFAIP8 isoform 4 (UniProt O95379)	0.019	0.071	0.087	-0.028	0.039	0.017	-0.015	-0.07	0.003	0.023
WDR62 isoform 4 (UniProt O43379)	0.046	0.015	-0.118	0.055	-0.016	0.046	-0.05	-0.041	0	0.014
VPS28 (UniProt Q9UK41)	-0.072	0.031	0.27	-0.011	0.009	0.023	0.009	0.001	-0.091	-0.043
XPOT (UniProt O43592)	-0.035	0.069	0.005	-0.058	0.037	0.065	-0.047	-0.026	-0.005	-0.088
USP25 isoform 3 (UniProt Q9UHP3)	0.007	0.086	0.02	0.002	0.028	0.005	-0.024	0.011	-0.038	0.043
